PubChem BioAssay (NCI)
The panel holds about 83,000 compounds, 20% with a hit somewhere; the sample as a whole holds those more often.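 A percent growth of 40 corresponds to 60% growth inhibition; 0 means no net growth; -100 means all cells died. Active threshold: below 10.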 Activity calls are given as the source filed them.

Legend:
Experiment in all cases: NCI-60 one-dose screen, 48 h (100 = growth as untreated, 0 = no growth, -100 = all killed)
Conditions in all cases: 10 µM unless noted
SK-MEL-2 melanoma = test system: SK-MEL-2 melanoma
EKVX NSCLC = test system: EKVX NSCLC
SN12C renal = test system: SN12C renal
UO-31 renal = test system: UO-31 renal
TK-10 renal = test system: TK-10 renal
ACHN renal = test system: ACHN renal
CAKI-1 renal = test system: CAKI-1 renal
A498 renal = test system: A498 renal
CCRF-CEM leukemia = test system: CCRF-CEM leukemia
MOLT-4 leukemia = test system: MOLT-4 leukemia
RPMI-8226 leukemia = test system: RPMI-8226 leukemia
OVCAR-8 ovarian = test system: OVCAR-8 ovarian
OVCAR-5 ovarian = test system: OVCAR-5 ovarian
OVCAR-4 ovarian = test system: OVCAR-4 ovarian
SK-OV-3 ovarian = test system: SK-OV-3 ovarian
IGROV1 ovarian = test system: IGROV1 ovarian
OVCAR-3 ovarian = test system: OVCAR-3 ovarian
HS 578T breast = test system: HS 578T breast
NCI/ADR-RES ovarian = test system: NCI/ADR-RES ovarian

Measured: growth

O=C1CSC(c2c(Cl)cccc2Cl)N1c1nc(Cl)cc(=O)[nH]1 (stereo unspecified)
inactive: SK-MEL-2 melanoma 78.3% | EKVX NSCLC 119% | SN12C renal 108% | UO-31 renal 79.8% | TK-10 renal 161% | ACHN renal 111% | CAKI-1 renal 117% | A498 renal 121% | CCRF-CEM leukemia 67.3% | MOLT-4 leukemia 171% | RPMI-8226 leukemia 58.7% | OVCAR-8 ovarian 107% | OVCAR-5 ovarian 94.4% | OVCAR-4 ovarian 130% | SK-OV-3 ovarian 109% | IGROV1 ovarian 71.9% | OVCAR-3 ovarian 107% | HS 578T breast 109% | NCI/ADR-RES ovarian 95%

COc1ccc(C(=O)C[C@]2(O)C(=O)Nc3c(Cl)ccc(Cl)c32)cc1
active: A498 renal -23.6% | OVCAR-3 ovarian 9.64% | HS 578T breast -3.94%
inactive: SK-MEL-2 melanoma 37.5% | EKVX NSCLC 51.2% | SN12C renal 39.8% | UO-31 renal 46.8% | TK-10 renal 71.6% | ACHN renal 44.5% | CAKI-1 renal 32.3% | CCRF-CEM leukemia 15.8% | MOLT-4 leukemia 34.1% | RPMI-8226 leukemia 20.1% | OVCAR-8 ovarian 33.1% | OVCAR-5 ovarian 52.1% | OVCAR-4 ovarian 48.4% | SK-OV-3 ovarian 33.1% | IGROV1 ovarian 34.8% | NCI/ADR-RES ovarian 14.1%

NC1=C(c2nn[nH]n2)C(c2ccccc2Cl)c2ccc3ccccc3c2O1 (stereo unspecified)
inactive: SK-MEL-2 melanoma 89.7% | EKVX NSCLC 90.7% | SN12C renal 84% | UO-31 renal 60% | TK-10 renal 74.9% | ACHN renal 77.5% | CAKI-1 renal 36.9% | A498 renal 48% | CCRF-CEM leukemia 77.5% | MOLT-4 leukemia 70.9% | RPMI-8226 leukemia 71.7% | OVCAR-8 ovarian 86% | OVCAR-5 ovarian 109% | OVCAR-4 ovarian 81.5% | SK-OV-3 ovarian 86.2% | IGROV1 ovarian 63.2% | OVCAR-3 ovarian 69.6% | HS 578T breast 80.3% | NCI/ADR-RES ovarian 55.9%

COc1ccc(C(=S)N2CCN(c3cccc(C)c3)CC2)cc1OC
inactive: SK-MEL-2 melanoma 34% | EKVX NSCLC 102% | SN12C renal 75% | UO-31 renal 76% | TK-10 renal 92.7% | ACHN renal 79.7% | CAKI-1 renal 62.5% | A498 renal 86.4% | CCRF-CEM leukemia 74% | MOLT-4 leukemia 54.8% | RPMI-8226 leukemia 80% | OVCAR-8 ovarian 76.6% | OVCAR-5 ovarian 93.4% | OVCAR-4 ovarian 103% | SK-OV-3 ovarian 88.5% | IGROV1 ovarian 42.4% | OVCAR-3 ovarian 41.1% | HS 578T breast 103%
active: NCI/ADR-RES ovarian 5.68%

O=C(N/N=C/c1c(Cl)cccc1Cl)c1ccc(C(F)(F)F)nc1Nc1cccc(C(F)(F)F)c1
active: SN12C renal 1.33% | UO-31 renal 1.91% | TK-10 renal 1.46% | ACHN renal -15.7% | A498 renal -5.26% | CCRF-CEM leukemia -8.45% | MOLT-4 leukemia -12.9% | OVCAR-3 ovarian -58% | NCI/ADR-RES ovarian -4.2%
inactive: SK-MEL-2 melanoma 26% | EKVX NSCLC 16.9% | CAKI-1 renal 13.8% | RPMI-8226 leukemia 13.8% | OVCAR-8 ovarian 18.7% | OVCAR-5 ovarian 20.5% | OVCAR-4 ovarian 13.1% | SK-OV-3 ovarian 15% | IGROV1 ovarian 12.4% | HS 578T breast 11.4%

FC(F)(F)c1cc(Nc2ccc3c(OCCCN4CCOCC4)cccc3n2)ccc1Cl
inactive: SK-MEL-2 melanoma 99.6% | EKVX NSCLC 48.8% | SN12C renal 66.9% | UO-31 renal 51% | TK-10 renal 76.6% | ACHN renal 50.7% | CAKI-1 renal 55.9% | A498 renal 67.1% | CCRF-CEM leukemia 24.8% | MOLT-4 leukemia 18.3% | RPMI-8226 leukemia 13.4% | OVCAR-8 ovarian 75.5% | OVCAR-5 ovarian 50.5% | OVCAR-4 ovarian 55.4% | SK-OV-3 ovarian 78.5% | IGROV1 ovarian 48.4% | OVCAR-3 ovarian 60.9% | HS 578T breast 55% | NCI/ADR-RES ovarian 56.2%

COc1cc(/C=C/c2c(C(C)=O)c(C)nc3ccccc23)cc(OC)c1OC
inactive: SK-MEL-2 melanoma 47.9% | EKVX NSCLC 52.4% | SN12C renal 35.3% | UO-31 renal 36.7% | TK-10 renal 78.8% | ACHN renal 37.6% | CAKI-1 renal 24.7% | CCRF-CEM leukemia 21.3% | MOLT-4 leukemia 33.6% | RPMI-8226 leukemia 23.6% | OVCAR-8 ovarian 52.6% | OVCAR-5 ovarian 61.3% | OVCAR-4 ovarian 52.7% | SK-OV-3 ovarian 36.6% | IGROV1 ovarian 32% | OVCAR-3 ovarian 15.1% | NCI/ADR-RES ovarian 23.1%
active: A498 renal -23.8% | HS 578T breast -16.7%

Cc1cccc(OCC(O)CN2CCN(c3ccc(Cl)cc3)CC2)c1 (stereo unspecified)
inactive: SK-MEL-2 melanoma 110% | EKVX NSCLC 115% | SN12C renal 100% | UO-31 renal 82.4% | TK-10 renal 106% | ACHN renal 108% | CAKI-1 renal 93.1% | A498 renal 100% | CCRF-CEM leukemia 89% | MOLT-4 leukemia 97.1% | RPMI-8226 leukemia 103% | OVCAR-8 ovarian 94.9% | OVCAR-5 ovarian 103% | OVCAR-4 ovarian 106% | SK-OV-3 ovarian 115% | IGROV1 ovarian 124% | OVCAR-3 ovarian 104% | HS 578T breast 107% | NCI/ADR-RES ovarian 102%

Cc1ccc(C2CC(c3ccc(Nc4ccnc5cc(Cl)ccc45)cc3)=NN2C=O)cc1 (stereo unspecified)
inactive: SK-MEL-2 melanoma 72.2% | EKVX NSCLC 50.1% | SN12C renal 55.1% | UO-31 renal 31.9% | TK-10 renal 83.2% | ACHN renal 34.8% | CAKI-1 renal 49% | A498 renal 73.4% | CCRF-CEM leukemia 28.2% | MOLT-4 leukemia 31.8% | RPMI-8226 leukemia 19.8% | OVCAR-8 ovarian 59.8% | OVCAR-5 ovarian 94.8% | OVCAR-4 ovarian 38.7% | SK-OV-3 ovarian 84.8% | IGROV1 ovarian 48.2% | OVCAR-3 ovarian 30.6% | HS 578T breast 61.8% | NCI/ADR-RES ovarian 42.3%
